This assay is described as follows: chemical genetic growth profiling, strain panel (AID 1159580).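 Note: tested at 20 µM; growth read once vehicle control cultures reached saturation at 30 °C; 1 = growth at the plate median or of vehicle wells; lower values mean less growth of the strain.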 Conditions: S. cerevisiae deletion strains, growth OD.
[1] abbreviates: locus YAL040C, strain CLN3, active compounds read low.
The mark [2] stands for this setting: locus YCL061C, strain MRC1 (second series), active compounds read low.
Where [3] appears, read: locus YDR363W, strain ESC2, active compounds read low.
Setting [4] is: locus YER002W, strain NOP16, active compounds read low.
[5] abbreviates: locus YJR075W, strain HOC1, active compounds read low.
Where [6] appears, read: locus YNL197C, strain WHI3, active compounds read low.
Where [7] appears, read: locus YNL224C, strain SQS1, active compounds read low.
[8] abbreviates: locus YOR083W, strain WHI5 (second series), active compounds read low.

Two compounds from PubChem BioAssay AID1159580 (chemical genetic matrix, 2015) can be followed below.

Molecules are shown by their SMILES. About 2,000 (36%) of roughly 5,500 compounds were called active. Roughly 18% stayed inconclusive and do not appear here. Some of the results follow. A number with no mark means an inactive call. Cut-off read from the data, not from the text of the source: active = normalized growth mostly below about 0.91 (no sharp cut-off); inconclusive = no clear call, values can overlap the other calls; inactive = mostly above about 0.92.

Turning to `CCCCCCCCCCCCCCCC(=O)NCCO`, the normalized growth was 1.02 under setting [1]; 1.01 under setting [2]; 1.02 under setting [3]; 1.01 under setting [4]; 1.01 under setting [5]; 1 (locus YMR307W, strain GAS1, active compounds read low). Also, the normalized growth is 1.03 under setting [6]; 0.823 (active) under setting [7]; 1.02 under setting [8]; 1.02 (locus YPL055C, strain LGE1, active compounds read low); 0.999 (locus YPL241C, strain CIN2, active compounds read low).
As for `CCCCCCCC/C=C\CCCCCCCC(=O)NCCO`, the normalized growth is, setting by setting: (locus YAL013W, strain DEP1, active compounds read low) 1.01; under setting [1], 1.01; under setting [2], 1; (locus YDR150W, strain NUM1, active compounds read low) 1; under setting [3], 0.974; under setting [4], 1.02. Also, the normalized growth by setting is: under setting [5], 1; (locus YMR263W, strain SAP30, active compounds read low) 0.994; (locus YNL153C, strain GIM3, active compounds read low) 0.981; (locus YNL175C, strain NOP13, active compounds read low) 0.963; under setting [6], 0.989; under setting [7], 1. The normalized growth (locus YNL322C, strain KRE1, active compounds read low) was 0.978 and the normalized growth under setting [8] was 0.999.
